About 83,000 compounds went through this panel and 20% of them were active in at least one assay; those are over-represented in the sample as a whole.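 Cells were grown in 96-well plates and exposed to the test compound at a single concentration for 48 hours; results are reported as percent growth, with values below 10 considered active.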 Values without a mark were called inactive. Activity calls are given as the source filed them.

In the first assay the test system is OVCAR-8 ovarian. Briefly: NCI-60 one-dose screen, 48 h (100 = growth as untreated, 0 = no growth, -100 = all killed). The settings on record: 10 µM unless noted.
`C=C1C(=O)O[C@H]2[C@H]1CC/C(COC(=O)NCCc1ccc(Br)cc1)=C\CC[C@@]1(C)O[C@@H]21`: the growth was 7.1% (active).

As to `COc1ccc(C(=O)/C=C/c2ccc(/C=C/c3cc(OC)c(OC)c(OC)c3)cc2)cc1`, the growth is 28.4%.

`COc1ccc(C2CC(=O)Nc3c2c(C)nn3-c2nc3ccccc3[nH]2)cc1OC` (stereo unspecified): the growth was 62%.

In the case of `O=C(O)c1ccc(-n2cc(CNc3ccc(C(F)(F)F)cc3)c(-c3ccccc3)n2)cc1`, the growth is 79.8%.

`C=C1C(=O)O[C@H]2[C@H]1CC/C(COC(=O)NCCc1cccc(OC)c1)=C\CC[C@@]1(C)O[C@@H]21`: the growth was 17.4%.

`Nc1ccc(S(=O)(=O)c2ccc(Cl)cc2)cc1`: the growth is 107%.

Turning to `C/C(=C\c1csc(C)n1)[C@@H]1C[C@@H]2O[C@]2(C)CCC[C@H](C)[C@H](O)[C@@H](C)C(=O)C(C)(C)[C@@H](O)CC(=O)N1`, the growth was -74% (active).

With `CCNC(=O)C1CCCN1C(=O)C(CCCN=C(N)N)NC(=O)C(CC(C)C)NC(=O)C(CC(C)C)NC(=O)C(Cc1ccc(O)cc1)NC(=O)C(CO)NC(=O)C(Cc1c[nH]c2ccccc12)NC(=O)C(Cc1cnc[nH]1)NC(=O)C1CCC(=O)N1` (stereo unspecified), the growth was 95.9%.

Regarding `O=C(O)C(=Cc1c2ccccc2cc2ccccc12)C(=O)O`, the growth is 104%.

Regarding `CCCCCCCCCCn1cc[n+](C)c1`, the growth is 11.5%.

With `Cc1oc2ncnc(Nc3ccccc3)c2c1C(=O)NCCO`, the growth was 113%.

As to `O=C(Nc1ccc(I)cc1)c1cc([N+](=O)[O-])ccc1O`, the growth was 39.9%.

For the molecule `C[C@]12CC[C@@H]3c4cc(O)c(O)cc4CC[C@H]3[C@@H]1CC[C@@H]2O`, the growth was 51.6%.

For `O=C1C2=C(C(=O)c3c(O)ccc(O)c31)N(c1cccnc1)Cc1ccccc1O2`, the growth is 2.92% (active).

In the case of `CCCCCCc1nc2c(c(C)nn2-c2ccccc2)c2c1CCCCC2`, the growth is 107%.

Consider `COc1ccc(-c2nc3sccn3c2-c2ccnc(NCCCNS(=O)(=O)c3ccc(C)cc3)n2)cc1`, for which the growth was 25%.

With `NC(=O)c1cccc(N2Cc3ccccc3OC3=C2C(=O)c2c(O)ccc(O)c2C3=O)c1`, the growth was -41.9% (active).

On to `Nc1cccc2c1CN(C1CCC(=O)NC1=O)C2=O` (stereo unspecified), for which the growth was 81.1%.

Take `COc1ccc2c(c1)C(=O)/C(=C/c1ccc(O)cc1)O2`: the growth is 93.1%.

For `COc1cccc(-c2nc3sccn3c2-c2ccnc(NCCCNS(=O)(=O)c3ccc(F)cc3)n2)c1`, the growth was 17.3%.

Regarding `O=C1NCC(c2cc3ccccc3[nH]c2=O)Nc2ccccc21` (stereo unspecified), the growth is 103%.

As to `COC1=CC(c2ccc[nH]2)=N/C1=C\c1[nH]c(C)c(C(=O)CCCCC(=O)NCc2ccccc2)c1C`, the growth was 31.5%.

In the case of `COc1ncc(-c2ccc3ncnc(Nc4cccc(Cl)c4)c3c2)cc1NS(=O)(=O)C1CC1`, the growth is 41.7%.

With `C=C1C(=O)O[C@H]2[C@H]1CC/C(Cn1cc(-c3ccsc3)nn1)=C\CC[C@@]1(C)O[C@@H]21`, the growth was -4.45% (active).

With `C=C1C(=O)O[C@H]2[C@H]1CC/C(COC(=O)NCCc1ccc(OC)cc1)=C\CC[C@@]1(C)O[C@@H]21`, the growth is 2.7% (active).

Consider `CCN(C(=O)c1cc2ccccc2[nH]1)[C@H]1CCC[C@@H](NCc2ccc(OC)cc2)C1`, for which the growth is 100%.

For the molecule `COc1ccc(C2NC3=C(CCCC3)C(C#N)(C#N)C2(C#N)C#N)cc1` (stereo unspecified), the growth was 104%.

With `CCCCCc1c(C)[nH]c(/C=c2\[nH]/c(=C3/C=c4ccccc4=N3)cc2OC)c1C`, the growth is -41.9% (active).

Turning to `Nc1c(C(=O)Nc2cccc(Cl)c2Cl)sc2nc3c(cc12)C(=O)CCC3`, the growth is 114%.

Consider `O=C1CCC/C=C\C[C@H]2C=CC(=O)/C2=C/C[C@H](C/C=C\CC(F)(F)F)O1`, for which the growth is 10.4%.

As for `COc1ccc(/C=C/C(=O)/C=C/c2cc3ccc(Cl)cc3[nH]c2=O)cc1`, the growth was 81.4%.

`N#Cc1c(NC(=O)c2ccc([N+](=O)[O-])o2)[n+]([O-])c2cc(F)c(F)cc2[n+]1[O-]`: the growth is 68%.

As for `CC(CCc1ccccc1)NC(=O)c1n[nH]c(=O)c2ccccc12` (stereo unspecified), the growth is 101%.

Consider `COc1ccc(/C=C/c2cc(N3CCOCC3)c3cc(F)c(F)cc3n2)cc1OC`, for which the growth was 28.6%.

In the case of `CC(C)C[C@H](NC(=O)Cn1ccc(NCc2ccccc2)cc1=O)B(O)O`, the growth is 51.3%.

As for `CCNc1nc(N2CC(=O)Nc3cc(OC)ccc32)c2ccccc2n1`, the growth is 18.1%.

`COc1ccc(/C=C/c2nc(N3CCOCC3)c3nc(Cl)c(Cl)cc3n2)cc1OC`: the growth was 99%.

In the case of `O=S=Nc1ccc([N+](=O)[O-])cc1`, the growth is 104%.

The test system of a further assay is OVCAR-5 ovarian. The description is as above. The settings on record: 10 µM unless noted.
Regarding `C=C1C(=O)O[C@H]2[C@H]1CC/C(COC(=O)NCCc1ccc(Br)cc1)=C\CC[C@@]1(C)O[C@@H]21`, the growth is 39.6%.

In the case of `COc1ccc(C(=O)/C=C/c2ccc(/C=C/c3cc(OC)c(OC)c(OC)c3)cc2)cc1`, the growth is 117%.

On to `COc1ccc(C2CC(=O)Nc3c2c(C)nn3-c2nc3ccccc3[nH]2)cc1OC` (stereo unspecified), for which the growth was 111%.

As for `O=C(O)c1ccc(-n2cc(CNc3ccc(C(F)(F)F)cc3)c(-c3ccccc3)n2)cc1`, the growth was 119%.

In the case of `C=C1C(=O)O[C@H]2[C@H]1CC/C(COC(=O)NCCc1cccc(OC)c1)=C\CC[C@@]1(C)O[C@@H]21`, the growth is 75.1%.

For the molecule `Nc1ccc(S(=O)(=O)c2ccc(Cl)cc2)cc1`, the growth was 90.1%.

As to `C/C(=C\c1csc(C)n1)[C@@H]1C[C@@H]2O[C@]2(C)CCC[C@H](C)[C@H](O)[C@@H](C)C(=O)C(C)(C)[C@@H](O)CC(=O)N1`, the growth is -6.81% (active).

In the case of `CCNC(=O)C1CCCN1C(=O)C(CCCN=C(N)N)NC(=O)C(CC(C)C)NC(=O)C(CC(C)C)NC(=O)C(Cc1ccc(O)cc1)NC(=O)C(CO)NC(=O)C(Cc1c[nH]c2ccccc12)NC(=O)C(Cc1cnc[nH]1)NC(=O)C1CCC(=O)N1` (stereo unspecified), the growth is 87.3%.

As for `O=C(O)C(=Cc1c2ccccc2cc2ccccc12)C(=O)O`, the growth was 112%.

As to `CCCCCCCCCCn1cc[n+](C)c1`, the growth is 45.6%.

On to `Cc1oc2ncnc(Nc3ccccc3)c2c1C(=O)NCCO`, for which the growth was 93.2%.

`O=C(Nc1ccc(I)cc1)c1cc([N+](=O)[O-])ccc1O`: the growth was 54.8%.

Consider `C[C@]12CC[C@@H]3c4cc(O)c(O)cc4CC[C@H]3[C@@H]1CC[C@@H]2O`, for which the growth is 98%.

Regarding `O=C1C2=C(C(=O)c3c(O)ccc(O)c31)N(c1cccnc1)Cc1ccccc1O2`, the growth is -39.6% (active).

As to `CCCCCCc1nc2c(c(C)nn2-c2ccccc2)c2c1CCCCC2`, the growth is 114%.

Turning to `COc1ccc(-c2nc3sccn3c2-c2ccnc(NCCCNS(=O)(=O)c3ccc(C)cc3)n2)cc1`, the growth is 93.4%.

For the molecule `NC(=O)c1cccc(N2Cc3ccccc3OC3=C2C(=O)c2c(O)ccc(O)c2C3=O)c1`, the growth was -68.1% (active).

Regarding `Nc1cccc2c1CN(C1CCC(=O)NC1=O)C2=O` (stereo unspecified), the growth was 95.6%.

Turning to `COc1ccc2c(c1)C(=O)/C(=C/c1ccc(O)cc1)O2`, the growth was 103%.

On to `COc1cccc(-c2nc3sccn3c2-c2ccnc(NCCCNS(=O)(=O)c3ccc(F)cc3)n2)c1`, for which the growth is 116%.

For `O=C1NCC(c2cc3ccccc3[nH]c2=O)Nc2ccccc21` (stereo unspecified), the growth was 91.2%.

Regarding `COC1=CC(c2ccc[nH]2)=N/C1=C\c1[nH]c(C)c(C(=O)CCCCC(=O)NCc2ccccc2)c1C`, the growth is 47.3%.

As for `COc1ncc(-c2ccc3ncnc(Nc4cccc(Cl)c4)c3c2)cc1NS(=O)(=O)C1CC1`, the growth is 28%.

As to `C=C1C(=O)O[C@H]2[C@H]1CC/C(Cn1cc(-c3ccsc3)nn1)=C\CC[C@@]1(C)O[C@@H]21`, the growth was -18.3% (active).

`C=C1C(=O)O[C@H]2[C@H]1CC/C(COC(=O)NCCc1ccc(OC)cc1)=C\CC[C@@]1(C)O[C@@H]21`: the growth is 30.9%.

For the molecule `CCN(C(=O)c1cc2ccccc2[nH]1)[C@H]1CCC[C@@H](NCc2ccc(OC)cc2)C1`, the growth is 85.5%.

As to `COc1ccc(C2NC3=C(CCCC3)C(C#N)(C#N)C2(C#N)C#N)cc1` (stereo unspecified), the growth is 97.1%.

As to `CCCCCc1c(C)[nH]c(/C=c2\[nH]/c(=C3/C=c4ccccc4=N3)cc2OC)c1C`, the growth was -7.96% (active).

On to `Nc1c(C(=O)Nc2cccc(Cl)c2Cl)sc2nc3c(cc12)C(=O)CCC3`, for which the growth was 99.1%.

For `O=C1CCC/C=C\C[C@H]2C=CC(=O)/C2=C/C[C@H](C/C=C\CC(F)(F)F)O1`, the growth was -6.91% (active).

For `COc1ccc(/C=C/C(=O)/C=C/c2cc3ccc(Cl)cc3[nH]c2=O)cc1`, the growth was 108%.

With `N#Cc1c(NC(=O)c2ccc([N+](=O)[O-])o2)[n+]([O-])c2cc(F)c(F)cc2[n+]1[O-]`, the growth is 108%.

Consider `CC(CCc1ccccc1)NC(=O)c1n[nH]c(=O)c2ccccc12` (stereo unspecified), for which the growth was 118%.

As for `COc1ccc(/C=C/c2cc(N3CCOCC3)c3cc(F)c(F)cc3n2)cc1OC`, the growth was 65.5%.

For the molecule `CC(C)C[C@H](NC(=O)Cn1ccc(NCc2ccccc2)cc1=O)B(O)O`, the growth is 38.9%.

On to `CCNc1nc(N2CC(=O)Nc3cc(OC)ccc32)c2ccccc2n1`, for which the growth is 20%.

As to `COc1ccc(/C=C/c2nc(N3CCOCC3)c3nc(Cl)c(Cl)cc3n2)cc1OC`, the growth is 109%.

`O=S=Nc1ccc([N+](=O)[O-])cc1`: the growth is 87.2%.

The values above are taken from PubChem BioAssay (NCI).
